# Experimental data published in ChEMBL document CHEMBL3988442, “University of Dundee, Small-Polar-MMV Screening Library” (2021).
# Screen size: about 69,000 compounds; about 950 (1.4%) showed an effect of 50% or more. The full list was thinned out, with strong results kept by preference.
# Test system: Mycobacterium tuberculosis
# Assay: Cornell M. t heat shock assay; also: in the data most compounds retested in dose-response had high values
# Type: functional, organism-based
# Parameters: dose or concentration left out as unconfirmed
row,Structure (SMILES),Percent Effect [%]
1,O=S(=O)(CCN1CCCC1Cn1cccn1)c1ccccc1 (centres undefined),15.63
2,CCc1nnc(Nc2cccc(C3CCN(S(=O)(=O)N(C)C)CC3)n2)s1,-4.928
3,COCC1CC2(CCN(c3ccc(C)nn3)CC2)CN1C(C)C.O=C(O)C(F)(F)F (centres undefined),-4.94
4,CN(C)CCN1C(=O)CCCC12CCCN(Cc1cccs1)C2.O=C(O)C(F)(F)F.O=C(O)C(F)(F)F (centres undefined),-7.663
5,Cc1ccc(CCN2CCC(N(C)Cc3noc(C4CC4)n3)C2)cc1 (centres undefined),83.22
6,O=C(O)C(F)(F)F.O=C(O)C(F)(F)F.O=C(c1ccnnc1)N1CCN2C[C@H](OCc3cccnc3)C[C@H]2C1,-1.051
7,CCOC(=O)CSc1nnc([C@@H](N)CC(C)C)o1.Cl,-13.08
8,Cc1cccc(Cc2cc(C)nc(C3CCCNC3)c2)c1 (centres undefined),-6.804
9,O=C(NCC1CC1)C12CC(CN1Cc1nccs1)C2,54.2
10,O=C1CCNc2ncc(-c3ccccc3Cl)cc2CN1C1CC1,39.75
11,CCCc1cc(C(=O)NCCC2=CCCCC2)[nH]n1,8.132
12,CNc1cc(C)nc(-c2cc(NC3CCNCC3)nc3[nH]ccc23)n1,-20.27
13,COc1c(C2CCCN2CC(=O)Nc2nccs2)c(C)nn1C (centres undefined),8.304
14,CN(C)C(=O)[C@H]1C[C@@H]2CCN(C3CCOCC3)C[C@@H]2O1.O=C(O)C(F)(F)F,2.005
15,Cc1ccc(CN[C@@H]2COC[C@H]2Cc2cc(C)no2)cc1.O=C(O)CC(O)(CC(=O)O)C(=O)O,0.5554
16,Cc1cnn(CC2CCCN2Cc2nc(N)c3ccccc3n2)c1 (centres undefined),64.38
17,Cn1cnc2ccc(NC(=O)CCCn3cccn3)cc2c1=O,5.614
18,O=C(O)C(F)(F)F.O=C(O)C(F)(F)F.O=C1[C@H]2CN(Cc3ccccn3)C[C@H]2CN1c1ccsc1,-8.069
19,Cc1nc(N2CCCC2)nc2c1CCN(Cc1ccsc1)CC2.O=C(O)C(F)(F)F,100.4
20,CCn1ncnc1CN(C/C=C/c1ccccc1)CCOC,-13.31
21,COc1ccc(CC(=O)N2CC[C@@H](OC)[C@@H]2Cc2cccnc2)cc1.O=C(O)C(F)(F)F,-4.792
22,O=C(O)C(F)(F)F.c1ccc2c(c1)N(CC1CCOC1)CC21CCN(c2cnccn2)CC1 (centres undefined),16.03
23,CC(C)Oc1ncnc2c1CCN(Cc1ccco1)CC2.O=C(O)C(F)(F)F,-23.01

row,Structure (SMILES),Percent Effect [%]
1,Cc1ccc(C(CCNCCN(C)C)C2CCOC(C)(C)C2)cc1.O=C(O)C(=O)O (centres undefined),1.762
2,CCc1cc(=O)[nH]c(-n2nc(C3CC3)cc2NC(=O)C2CC2)n1,103.7
3,Cc1cn2c(n1)C(CNCC1=Cc3ccccc3OC1)CCC2 (centres undefined),28.86
4,O=C(O)C(F)(F)F.O=C(c1ccncc1F)N1CC[C@@H]2OC(COCC3CC3)CC[C@@H]21 (some centres undefined),-24.6
5,CC(C)Cn1ccnc1CNC(=O)NC(C)(C)c1nccs1,-19.09
6,CN(Cc1cncnc1)[C@@H]1CN(C(=O)c2ccco2)[C@@H]2CCCO[C@H]12.O=C(O)C(F)(F)F,50.13
7,CC(C)c1nc(CSc2nnc(C3CC3)n2CC(N)=O)no1,-3.28
8,Cc1nc(COC[C@@H]2CC[C@H]3[C@H](CCN3c3ncccn3)O2)cs1.O=C(O)C(F)(F)F,3.819
9,CC(C)Oc1cccc(CN2CCC(c3n[nH]c4ncccc34)CC2)c1,-24.22
10,Cc1ccc(C(=O)N2CCc3c(CNc4ncccn4)cncc3C2)o1.Cl,-7.52
11,Cc1ccc(-c2cc(C3CCNCC3)nc(C)n2)cc1.Cl,-12.8
12,CCOc1cccc(C(=O)Nc2ccn(CC)n2)c1,10.2
13,O=C(O)C(F)(F)F.c1coc(CN2CCC3(CC2)COC(COCC2CC2)C3)c1 (centres undefined),-19.69
14,CC(=O)c1ccc(Nc2nc(N)nc3c2nc(C)n3C)cc1,10.63
15,O=C(O)C(F)(F)F.O=C(O)C(F)(F)F.c1ccc(OC[C@]23COC[C@H]2CN(C2CCOCC2)C3)nc1,-7.98
16,Cl.N#Cc1ccc(NC(=O)C2CSCN2)cc1 (centres undefined),75.04
17,COc1c(CNC(c2ccccc2)c2nccn2C)c(C)nn1C (centres undefined),-17.9
18,CC(C)NC(=O)C1(CC2CC(c3ccc(F)cc3)=NO2)CCNCC1.O=C(O)CC(O)(CC(=O)O)C(=O)O (centres undefined),-19.28
19,Clc1ccccc1-c1nc(CNCCn2cccn2)cs1,54.38
20,O=C(O)C(F)(F)F.O=C(c1ccno1)N1CCO[C@@H]2CC(COCc3ccccn3)C[C@H]21 (some centres undefined),1.135
21,CN(C)C(=O)C1OC2(CCNCC2)c2ccccc21.O=C(O)C(F)(F)F (centres undefined),-39.36
22,CN1CCS(=O)(=O)[C@@H]2CCN(C(=O)CC(C)(C)C)CC[C@@H]21.O=C(O)C(F)(F)F,-1.789
23,Cc1ccc(CNCc2c[nH]nc2C(C)(C)C)c(OC2CCOC2)c1 (centres undefined),18.1

row,Structure (SMILES),Percent Effect [%]
1,CC(C)(C)OC(=O)N1CC(=O)N(Cc2ccco2)CC(O)C1 (centres undefined),11.64
2,CC(=O)Nc1cccc(CN2CCCC2C(=O)Nc2nccs2)c1 (centres undefined),-15.37
3,COCCN1C[C@@H]2CN(Cc3ccc(C)s3)CCC[C@]2(C(=O)O)C1.O=C(O)C(F)(F)F.O=C(O)C(F)(F)F,-29.4
4,O=C(CCc1ccsc1)NCC1CCN(C2CC2)C1 (centres undefined),-16.29
5,CN(C)c1ccccc1CN1CCC(N2CCCC2=O)CC1,-7.548
6,CC(NC(=O)NCCCN1CCCCCC1)c1nncn1C (centres undefined),12.17
7,Cn1nccc1C(=O)N1CCC2(CC1)COC(COc1ccccn1)C2.O=C(O)C(F)(F)F (centres undefined),-4.012
8,CC(C)N1CCC(CNCc2c[nH]nc2C(C)(C)C)C1 (centres undefined),82.49
9,Cc1cc(N2CCCC2c2nnc3n2CCCCC3)nc(N)n1 (centres undefined),-8.114
10,CCc1cnc(N)nc1NC(C)c1ccc(C)c(C)c1 (centres undefined),51.29
11,Cc1ccc2c(c1)C(NC(=O)N(C)C)CC21CCN(CC2CC2)CC1.O=C(O)C(F)(F)F (centres undefined),-3.475
12,Cc1ccc(CN2CCOC3(CCN(CC4CCOC4)CC3)C2)cc1.O=C(O)C(F)(F)F.O=C(O)C(F)(F)F (centres undefined),35.27
13,CCc1nc(CN2CCCC(N(C)CCc3cccs3)C2)no1 (centres undefined),22.05
14,CS(=O)(=O)N1CCCC(c2nc(-c3ccccc3)c[nH]2)C1 (centres undefined),-20.18
15,CC(C)c1nc(N2CCC(N3CCSCC3)CC2)c2cnn(C)c2n1,-6.323
16,Cc1cnc(CN(C)C2CCN(CC(=O)Nc3nccs3)C2)o1 (centres undefined),66.08
17,CCc1nnc2n1CCN(Cc1ncc(-c3ccc(Cl)cc3)o1)C2,-1.022
18,Cc1nc(CNCC2Cn3nncc3CO2)cs1.O=C(O)C(F)(F)F (centres undefined),3.892
19,Cc1nc(CO[C@@H]2CN(Cc3ccccn3)[C@@H]3COC[C@@H]32)cs1,-33.39
20,Cc1nc(C2CCCN2Cc2nccn2CC(F)(F)F)no1 (centres undefined),-9.202
21,O=C(c1cccc2cccnc12)N1CC[C@@]2(CCCO2)[C@@H](O)C1,50.53
22,CCC(CN1CCCCC1)NC(=O)C1(c2ccc(F)cc2)CC1.O=C(O)CC(O)(CC(=O)O)C(=O)O (centres undefined),-8.056
23,Cc1ccccc1CN1CCCC1c1cccc(Nc2nccs2)n1 (centres undefined),106.1

row,Structure (SMILES),Percent Effect [%]
1,Cc1ccnc(N2CCCC(c3noc(C(C)C)n3)C2)n1 (centres undefined),12.21
2,O=C(c1cccnc1O)N1CCC2(CCCO2)CC1,-109.6
3,Cc1nc(COc2ccc(CNCCn3cccn3)cc2)cs1,-21.22
4,COc1nn(C)c2c1CCCN(C(=O)c1cccc(C)n1)C2.O=C(O)C(F)(F)F,26.28
5,CC(C)C[C@H](N)COc1cccc(F)c1Oc1cccc(Cl)c1,103.9
6,Cc1ccc(-c2ccc(C3CNCCO3)nc2)cc1.Cl (centres undefined),-12.85
7,O=C1CN(Cc2nnc(-c3ccccc3Br)o2)CCN1,14.67
8,CCn1nc(C)c(-c2cncn2Cc2ccccc2CN(C)C)c1C.Cl,2.066
9,CCOc1ccc(Br)cc1-c1cc(N)[nH]n1.Cl,3.82
10,CC(C)c1cc(C(=O)NCC2CCCN(C(C)C)C2)n(C)n1.Cl (centres undefined),-0.8268
11,Cc1nc(N)c2ccc(C3CCCN3)nc2n1.Cl (centres undefined),-2.129
12,CN(C)C(=O)CN1CCCC2(CCN(c3ccsc3)C2=O)C1.O=C(O)C(F)(F)F (centres undefined),-10.79
13,Cl.c1cnc2[nH]c(C3CCCNC3)c(CN3CCCOCC3)c2c1 (centres undefined),-14.8
14,CCN1C(=O)CCC12CCCN(Cc1nccs1)CC2.O=C(O)C(F)(F)F (centres undefined),-119
15,Cl.Cl.O=C(NCc1cncc2c1CCN(C1CCOCC1)C2)c1ccco1,7.016
16,c1cnnc(N2CCCC2CNCc2nc(C3CC3)no2)c1 (centres undefined),52.74
17,O=C(O)C(F)(F)F.c1cnc(N2CCC3(CCCN(Cc4ccncc4)C3)CC2)nc1,-2.214
18,Cc1ccc(CNC(CN2CCN(C)CC2)c2ccccc2)cc1 (centres undefined),5.608
19,CN(Cc1c(F)cccc1Cl)C(=O)Cn1cnc(C#N)n1,-1.386
20,Cc1cnn(CC2CN(CCS(C)(=O)=O)CCO2)c1 (centres undefined),3.305
